The entries come from a sample that favours the strongest signals as a whole.
Tests used:
Assay in all cases: glycan array binding signal (z-score within array); higher = stronger binding
Conditions in all cases: glycan notation: IUPAC condensed, linker removed; mutation: R186I
[1] = molecular target: Fuc(a1-2)Gal(b1-3)GalNAc(b1-3)Gal
Procedure, shortened: (§1)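 From the Consortium for Functional Glycomics database, 3228 arrays were curated, keeping only those whose protein sequence was available. Binding is given as a within-array Z-score averaged across arrays sharing a protein sequence and across linkers. Negative Z-scores can be read as non-binding.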

[2] = molecular target: Fuc(a1-2)Gal(b1-3)GalNAc(b1-3)Gal(a1-4)Gal(b1-4)Glc
Procedure, shortened: as §1

[3] = molecular target: Fuc(a1-2)Gal(b1-3)GlcNAc(b1-3)[Fuc(a1-3)[Gal(b1-4)]GlcNAc(b1-6)]Gal(b1-4)Glc
Procedure, shortened: as §1

[4] = molecular target: Fuc(a1-2)Gal(b1-4)GlcNAc(b1-2)Man(a1-3)[Fuc(a1-2)Gal(b1-4)GlcNAc(b1-2)Man(a1-6)]Man(b1-4)GlcNAc(b1-4)GlcNAc
Procedure, shortened: as §1

[5] = molecular target: Fuc(a1-2)[Gal(a1-3)]Gal(b1-3)GlcNAc(b1-2)Man(a1-3)[Fuc(a1-2)[Gal(a1-3)]Gal(b1-3)GlcNAc(b1-2)Man(a1-6)]Man(b1-4)GlcNAc(b1-4)GlcNAc
Procedure, shortened: as §1

[6] = molecular target: Fuc(a1-2)[Gal(a1-3)]Gal(b1-4)GlcNAc(b1-2)Man(a1-3)[Fuc(a1-2)[Gal(a1-3)]Gal(b1-4)GlcNAc(b1-2)Man(a1-6)]Man(b1-4)GlcNAc(b1-4)GlcNAc
Procedure, shortened: as §1

[7] = molecular target: Fuc(a1-2)[GalNAc(a1-3)]Gal(b1-3)GlcNAc(b1-2)Man(a1-3)[Fuc(a1-2)[GalNAc(a1-3)]Gal(b1-3)GlcNAc(b1-2)Man(a1-6)]Man(b1-4)GlcNAc(b1-4)GlcNAc
Procedure, shortened: as §1

[8] = molecular target: Fuc(a1-2)[GalNAc(a1-3)]Gal(b1-4)GlcNAc(b1-2)Man(a1-3)[Fuc(a1-2)[GalNAc(a1-3)]Gal(b1-4)GlcNAc(b1-2)Man(a1-6)]Man(b1-4)GlcNAc(b1-4)GlcNAc
Procedure, shortened: as §1

[9] = molecular target: Fuc(a1-2)[GalNAc(a1-3)]Gal(b1-4)GlcNAc(b1-3)Gal(b1-4)GlcNAc(b1-3)Gal(b1-4)GlcNAc
Procedure, shortened: as §1

[10] = molecular target: Fuc(a1-3)[Gal3S(b1-4)]GlcNAc
Procedure, shortened: as §1

[11] = molecular target: Fuc(a1-3)[Gal3S(b1-4)]GlcNAc6S
Procedure, shortened: as §1

[12] = molecular target: Gal(a1-4)Gal(b1-4)GlcNAc
Procedure, shortened: as §1

[13] = molecular target: Gal(b1-3)Gal(b1-4)GlcNAc(b1-2)Man(a1-3)[Gal(b1-3)Gal(b1-4)GlcNAc(b1-2)Man(a1-6)]Man(b1-4)GlcNAc(b1-4)GlcNAc
Procedure, shortened: as §1

[14] = molecular target: Gal(b1-3)GalNAc(a1-3)[Fuc(a1-2)]Gal(b1-4)GlcNAc
Procedure, shortened: as §1

[15] = molecular target: Gal(b1-3)GlcNAc(b1-3)Gal(b1-4)GlcNAc
Procedure, shortened: as §1

[16] = molecular target: Gal(b1-3)GlcNAc(b1-3)Gal(b1-4)[Fuc(a1-3)]GlcNAc(b1-6)[Gal(b1-3)GlcNAc(b1-3)]Gal(b1-4)Glc
Procedure, shortened: as §1

[17] = molecular target: Gal(b1-3)GlcNAc(b1-6)Gal(b1-4)GlcNAc
Procedure, shortened: as §1

[18] = molecular target: Gal(b1-3)[Fuc(a1-4)]GlcNAc(b1-2)Man(a1-3)[Gal(b1-3)[Fuc(a1-4)]GlcNAc(b1-2)Man(a1-6)]Man(b1-4)GlcNAc(b1-4)GlcNAc
Procedure, shortened: as §1

[19] = molecular target: Gal(b1-3)[GlcNAc(b1-6)]GalNAc
Procedure, shortened: as §1

[20] = molecular target: Gal(b1-4)GlcNAc(b1-3)Gal(b1-3)GlcNAc
Procedure, shortened: as §1

[21] = molecular target: Gal(b1-4)GlcNAc(b1-3)[Gal(b1-4)GlcNAc(b1-6)]Gal(b1-4)GlcNAc
Procedure, shortened: as §1

[22] = molecular target: Gal3S(b1-4)Glc
Procedure, shortened: as §1

[23] = molecular target: Gal3S(b1-4)[Fuc(a1-3)]Glc
Procedure, shortened: as §1

[24] = molecular target: GalNAc(b1-3)Gal(a1-4)Gal(b1-4)GlcNAc(b1-3)Gal(b1-4)Glc
Procedure, shortened: as §1

[25] = molecular target: Glc(a1-6)Glc(a1-6)Glc
Procedure, shortened: as §1

[26] = molecular target: GlcNAc(b1-3)Man
Procedure, shortened: as §1

[27] = molecular target: Man(a1-2)Man(a1-3)[Man(a1-2)Man(a1-6)]Man(a1-6)[Man(a1-2)Man(a1-2)Man(a1-3)]Man
Procedure, shortened: as §1

[28] = molecular target: Man(a1-6)Man
Procedure, shortened: as §1

[29] = molecular target: Neu5Ac(a2-3)Gal(b1-4)GlcNAc(b1-2)Man(a1-3)[GlcNAc(b1-2)Man(b1-4)GlcNAc(b1-2)Man(a1-6)]Man(b1-4)GlcNAc(b1-4)GlcNAc
Procedure, shortened: as §1

[30] = molecular target: Neu5Ac(a2-3)Gal(b1-4)[Fuc(a1-3)]GlcNAc
Procedure, shortened: as §1

[31] = molecular target: Neu5Ac(a2-6)Gal(b1-4)GlcNAc(b1-3)Gal(b1-4)GlcNAc(b1-3)Gal(b1-4)GlcNAc
Procedure, shortened: as §1

[32] = molecular target: Neu5Ac9Ac(a2-6)Gal(b1-4)GlcNAc
Procedure, shortened: as §1

[33] = molecular target: Neu5Gc(a2-3)Gal(b1-4)GlcNAc
Procedure, shortened: as §1

[34] = molecular target: Neu5Gc(a2-3)Gal(b1-4)[Fuc(a1-3)]GlcNAc
Procedure, shortened: as §1

B1: Gal 3 (Homo sapiens), P17931 (protein)
chain: MADNFSLHDALSGSGNPNPQGWPGAWGNQPAGAGGYPGASYPGAYPGQAPPGAYPGQAPPGAYHGAPGAYPGAPAPGVYPGPPSGPGAYPSSGQPSAPGAYPATGPYGAPAGPLIVPYNLPLPGGVVPRMLITILGTVKPNANILDFQRGNDVAFHFNPRFNENNRRVIVCNTKLDNNWGREEIQSVFPFESGKPFKIQVLVEPDHFKVAVNDAHLLQYNHRVKKLNEISKLGISGDIDLTSASYTMI
glycan array binding signal (z-score) [1]: -0.188 | glycan array binding signal (z-score) [2]: -0.055 | glycan array binding signal (z-score) [3]: -0.187 | glycan array binding signal (z-score) [4]: 2.01 | glycan array binding signal (z-score) [5]: 5.08 | glycan array binding signal (z-score) [6]: 10.8 | glycan array binding signal (z-score) [7]: 3.39 | glycan array binding signal (z-score) [8]: 8.83 | glycan array binding signal (z-score) [9]: -0.113 | glycan array binding signal (z-score) [10]: -0.147 | glycan array binding signal (z-score) [11]: -0.154 | glycan array binding signal (z-score) [12]: -0.127 | glycan array binding signal (z-score) [13]: 11.1 | glycan array binding signal (z-score) [14]: -0.146 | glycan array binding signal (z-score) [15]: -0.166 | glycan array binding signal (z-score) [16]: -0.002 | glycan array binding signal (z-score) [17]: -0.173 | glycan array binding signal (z-score) [18]: -0.173 | glycan array binding signal (z-score) [19]: -0.128 | glycan array binding signal (z-score) [20]: 0.065 | glycan array binding signal (z-score) [21]: 0.077 | glycan array binding signal (z-score) [22]: -0.189 | glycan array binding signal (z-score) [23]: -0.171 | glycan array binding signal (z-score) [24]: 2.69 | glycan array binding signal (z-score) [25]: -0.021 | glycan array binding signal (z-score) [26]: -0.189 | glycan array binding signal (z-score) [27]: -0.075 | glycan array binding signal (z-score) [28]: -0.185 | glycan array binding signal (z-score) [29]: -0.073 | glycan array binding signal (z-score) [30]: -0.164 | glycan array binding signal (z-score) [31]: -0.107 | glycan array binding signal (z-score) [32]: -0.185 | glycan array binding signal (z-score) [33]: -0.157 | glycan array binding signal (z-score) [34]: -0.165

Reference: the supplement of paper PMC8728848
